Assay outcomes as filed in PubChem BioAssay.
ATXN viability: viability counter-screen for ATXN expression inhibitors; S2 cells (HEK-293 line with an ATXN2-luciferase reporter) viability, CellTiter-Fluor protease fluorescence, 24 h; Potency, µM (titrated, usually from 56.7 µM), most hits filed as cytotoxic; hit rate 0.49% among 400,000; also: nearly all actives have a fitted effect of over 40% in size
Nrf2 activator: Nrf2 pathway activation; AREc32 ARE-luciferase reporter (MCF7-derived line), luminescence, 24 h; Potency, µM (titrated, usually from 46.1 µM), inactives show at the highest dose activation, hits mostly activators; hit rate 0.31% among 410,000; also: % of control where 0% means no effect; nearly all actives have a fitted effect of over 65% in size
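Quantitative high-throughput format: AREc32 reporter cells, 1000 per well, received compound by pin transfer and were incubated 24 hr at 37 deg C, 5% CO2, before Steady-Glo luminescence detection.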
Nrf2 block: blocks Nrf2 signaling | A549 ARE-Fluc reporter, luciferase luminescence, 18-24 h | Potency, µM (highest dose often 46 µM), inactives show top-dose activity change, negative = inhibition, most hits filed as inhibitors | hit rate 2.1% among 360,000 | AID 504444; also: % is scaled to controls: 0 for no effect and ±100 for the full control effect; nearly all actives have a fitted effect of over 60% in size
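Two sequential reads on A549 ARE_Fluc cells exposed to compound for 18-24 h: a CellTiter-Fluor fluorescence read for viability, then a luciferase luminescence read for Nrf2/ARE activity.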
ATXN2 expr inh: inhibitors of ATXN2 expression | HEK-293 ATXN2-luciferase reporter, luminescence, 24 h | Potency, µM (titrated, usually from 57 µM), inactives show at the top dose activity change, negative = inhibition, actives largely listed as inhibitors | hit rate 0.72% among 360,000; also: % is scaled to controls: 0 for no effect and ±100 for the full control effect; nearly all actives have a fitted effect of over 55% in size
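qHTS (up to 57 uM final) was run with 24 h compound exposure of reporter cells at 37 °C. Each well was multiplexed: SteadyGlo luminescence measured ATXN2-luciferase expression after a fluorogenic Gly-Phe-AFC viability readout (25 uM final).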
A549 viability: kills or reduces viability of A549 cells in Nrf2 counter-screen; A549 ARE-Fluc cells, CellTiter-Fluor viability, 18-24 h; AID 504648; Potency, µM (titrated, usually from 46 µM), without a hit: at the top dose activity change, negative = cytotoxicity, hits mostly inhibitors; hit rate 0.16% among 390,000; also: % is scaled to controls: 0 for no effect and ±100 for the full control effect
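A549 ARE_Fluc cells in 5% FBS OPTI-MEM were exposed to compounds in concentration-response for 18-24 h at 37 deg C. Viability was read by CellTiter-Fluor fluorescence (Ex 405/Em 525) after 30 min, before the luciferase read.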
Active calls of the source: *; i = inactive; ? = inconclusive; nt = no result given; ! = not active in a repeat; [ ] = remark or other dose. An excerpt weighted towards active compounds, which were near 2.9% of everything screened. Calls follow the shape of the dose curve; as a rule, active = well fitted curve in the direction sought with a large enough effect; inconclusive = small, poorly fitted or top-dose-only effect, or another doubt; inactive = no such curve, though single readings can be large; an effect the other way counts as inactive or inconclusive. Potency is read from the fitted curve at half-maximal effect.

SMILES	ATXN viability	Nrf2 activator	Nrf2 block	ATXN2 expr inh	A549 viability
CCOC(=O)c1[nH]c(C)c(CCC(=O)N2CCN(c3ccc(OC)cc3)CC2)c1C	i	-1%	nt	-10%	-3%
Cc1cc2occ(CC(=O)N(C)CC(=O)Nc3cccc(F)c3)c2cc1C	i	3%	26µM*	-5%	?
O=C1c2ccccc2C(=O)c2c1cccc2N(CCO)CCO	?	1%	-8%	-2%	?
CC(=O)Nc1cccc(NC(=O)c2cc(-c3cccnc3)nc3ccc(Cl)cc23)c1	i	5%	?	-2%	-7%
CN(Cc1ccccc1)C(=O)c1cc2c(s1)-c1ccc(Cl)cc1SC2	?	5%	?	-1%	-23%
O=C(/C=C/c1c(F)cccc1Cl)Nc1ccc(S(=O)(=O)Nc2ncccn2)cc1	i	12%	6%	-11%	4%
c1ccc(CN2CCC(Nc3ncnc4sccc34)CC2)cc1	i	2%	2%	nt	13%
O=c1oc2ccccc2cc1-c1nc(-c2cccs2)no1	?	13µM*	nt	38%	7%
CC(C)Cn1c(N)c(C(=O)COC(=O)c2ccccc2C(=O)c2ccccc2)c(=O)n(C)c1=O	?	0%	13µM*	-8%	-28%
Cc1cc(C(=O)Nc2ccccc2-c2nc(CNC(=O)c3sc(C)nc3C)c(C)o2)c(C)o1	i	nt	nt	nt	nt
Cc1ccc(S(=O)(=O)N2CCOCC2)cc1NC(=O)COc1cccc(-n2cnnn2)c1	i	3%	-7%	-8%	-4%
CCOC(=O)c1cc(CC)sc1NC(=O)CN1CCN(C(=O)c2ccco2)CC1	?	4%	21µM*	?	?
CC(C)C(=O)Nc1ncc(-c2cc(C(F)F)nn2-c2c(Cl)cccc2Cl)s1	nt	nt	nt	-1%	nt
COc1ccc(C(=O)Nc2ccccc2C(=O)N/N=C/c2ccccn2)cc1OC	i	7%	9.2µM*	28µM*	-13%
C=Cc1ccc(Cn2c(C(=O)O)c(CNCCc3ccco3)c3ccc(C)cc32)cc1	nt	5%	-24%	-32%	?
CCN(CC(=O)Nc1c(F)cccc1F)C(=O)c1cccc(S(=O)(=O)N2CCCc3ccccc32)c1	i	0%	26µM*	-27%	?
CN(C)CCNc1ccc(CO)c2oc3ccc(O)cc3c(=O)c12	27µM*	0%	?	21µM*	?
Cc1ccc2c(c1)COc1c3ccc(C(=O)O)cc3nn1-2	i	-1%	?	7.9µM*	0%
O=C(O)CSc1ccc2nnc(-c3cccnc3)n2n1	i	-1%	4%	nt	3%
O=C(C[n+]1cccc2ccccc21)c1ccc(Cl)cc1	i	2%	32%	-9%	9%
O=C(NCc1cccs1)c1ccc(Cn2c(SCc3cccc(F)c3)nc3cccnc32)cc1	nt	0%	?	nt	?
CC1(C)OC[C@@H]2O[C@@]3(C(=O)O)OC(C)(C)O[C@H]3[C@@H]2O1	i	nt	nt	-1%	nt
OC(CNCCC1C=Nc2ccccc21)Cn1c2ccc(Cl)cc2c2cc(Cl)ccc21 (configuration not stated)	nt	-2%	2%	32µM*	?
Cc1ccc(CNC(=O)c2cc(-c3ccccc3C)nn2CC2CC(c3cccnc3)=NO2)cc1 (configuration not stated)	i	0%	-4%	-9%	-1%
O=C(O)CCNc1cc(N2CCN(C(=O)c3ccco3)CC2)c2noc3c2c1C(=O)c1ccccc1-3	?	4%	?	-17%	18µM*
SMILES	ATXN viability	Nrf2 activator	Nrf2 block	ATXN2 expr inh	A549 viability
O=C(N/N=C/c1cccs1)c1n[nH]c2c1CCCC2	i	-3%	?	15µM*	-27%
CCc1ccc(Oc2c(C(F)(F)F)oc3c(CN4CCN(C)CC4)c(O)ccc3c2=O)cc1	i	0%	4%	-8%	-9%
Cc1nn(Cc2ccc(F)cc2)c2sc(C(=O)Nc3ccc(N4CCOCC4)cc3N3CCOCC3)cc12	i	3%	15µM*	?	-2%
CCCCCCCCCCCCCC[N+](C)(C)Cc1ccccc1	35µM*	nt	nt	35µM*	nt
O=Nc1c(-c2c(O)[nH]c3cc(Br)ccc23)[nH]c2ccccc12	11µM*	-2%	10µM*	?	21µM*
COCCCN(Cc1ccco1)C(=O)c1cc2c(s1)-c1ccccc1OC2	i	1%	9.2µM*	?	-10%
CC1(C)CC(N2CCOCC2)=CC(=[N+]2CCOCC2)C1	i	-1%	-6%	3%	-7%
CC(=O)N1c2ccc(S(=O)(=O)Nc3ccc(C)c(C)c3)cc2CC1C (configuration not stated)	nt	nt	10µM*	nt	?
Cc1ccccc1OCC(=O)Nc1ccc2nc(SCC(=O)N3CCCC3)sc2c1	nt	6%	18µM*	nt	-22%
CCOc1ccc(-c2noc(CSc3nnc(Cc4ccccc4)n3-c3cccc(C)c3)n2)cc1	?	0%	26µM*	?	?
CCCCCCCN(CC)CCCC(O)c1ccc(NS(C)(=O)=O)cc1 (configuration not stated)	i	nt	nt	?	nt
COc1ccc(OC)c(CCNC(=O)c2cc3cccc4c3n2CCS4)c1	nt	3%	-21%	nt	-2%
Clc1ccccc1-c1nn2c(-c3cc(-c4ccccc4)n[nH]3)nnc2s1	nt	nt	23µM*	nt	-15%
C=C1C(=O)O[C@@]23[C@H]1CC[C@@H](C)[C@@H]2CC[C@@]1(C)O[C@@H]31	?	-3%	15µM*	?	?
O=C(Nc1ccccc1)c1cccc(N2C(=O)C3C4C=CC(C5CC45)C3C2=O)c1 (configuration not stated)	?	0%	21µM*	-21%	-11%
CCOc1ccc(CNC(=O)C2Cc3ccccc3N2C(=O)CC)cc1OC (configuration not stated)	?	0%	nt	6%	0%
Cc1cc2c(s1)c1cnn(Cc3cc(F)cc(F)c3F)c(=O)c1n2C	nt	nt	0%	nt	-3%
Cc1cccn2c(=O)c3cc(C(=O)NCCN4CCOCC4)c(=N)n(Cc4ccc(F)cc4)c3nc12	i	-1%	16µM*	?	?
O=C(Nc1ccc(Cl)c(S(=O)(=O)N2CCOCC2)c1)C1CCCC1	?	1%	23µM*	nt	-3%
COc1cccc(CN2CCCC(c3nc(-c4ccncc4)ncc3-c3ccccc3C)C2)c1O (configuration not stated)	i	nt	nt	nt	nt
CNc1oc(/C=C/c2ccccc2)nc1C#N	i	2.8µM*	?	82%	5%
CCOc1ccccc1NC(=O)C(Cc1ccccc1)NS(=O)(=O)c1ccc(Br)s1 (configuration not stated)	i	0%	18µM*	-32%	-10%
